For the first assay, the system named is RARa:RXR (NR concentration 270 nM, RXRa partner concentration 90 nM). In words: PBM binding z-score (relative to random genomic background probes); higher = stronger binding; sequences stand for … in GC…GCGATTGACAGCGTAGAATGAAGG
In a few lines:
(§1)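 Ligand-free nuclear receptor dimers were applied to custom Agilent 4×180K protein-binding microarrays whose double-stranded probes carried direct-repeat seeds, single-nucleotide variants, half-site ablations and random human genomic background sequences in 34-nt variable regions. Incubation lasted 1 h. Binding z-scores were computed against the random background probes from regression-normalized fluorescence.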
The sequence ATCGAAATGTCGAGGTGAGTATAGAGAAAGGGAA showed a PBM binding z-score of 0.129.
Still for that read-out and setting: to ACTAGCAGGCCCAGTTTGGGTCACTCAAACAAAG belongs 0.833.
With CCTAGTTGGTCGGGAGGTCACACACCGGATATGA, the PBM binding z-score came to 4.55.
On the same count and under the same terms, the value for ATCTCTAGGTAAAGACAGTTCAGTGAATGCAAAT was 0.704; that for CCGATTGGGGCAAGGTTACCATAACGCACAGCCA was 0.793.
Still for that read-out and setting: the value for GCTGTTAGGTCAACTGATGGTCAGCTAAAGCTCG was 3.69.
Same read-out and setting: the value for AGAATGAGGTTATACGTAGTTCAGGGAAGAAAGT was 2.66; that for CCTTGTTGGTCAAGGTCACACACGCTATAGGTAC was 4.45.
As to CGTCCAAGGTCAGAGAGGTCAGTTAATGCCGAGT, the PBM binding z-score is 5.94.
The same measure, in the same setting: the value for TCGAGTAGGTCAGGGGCATTCAGAATGGCGTCGA was 1.44; that for GCAGACAGGTGAAACGCAGGAAACTCAGGGTGGC was -0.0101; that for ACTCGGAGAACAAAGGTCAGAGCTACGCCAGTGA was 3.89.
ATCTCTAGGTAAAGATAGATCAGTGAATGCAAAT registered a PBM binding z-score of -0.0575.
CGTCCAAGGGCAAAGGTCAGTGAAGAGATGACGG had a PBM binding z-score of 6.49.
In turn, TCTCGGAGGACACGAACGGTCAGAGCTCGACATC registered a PBM binding z-score of -0.0917.
Still for that read-out and setting: to GCGACTGGGGTATCAGCAGGTTACCATAACTTAA belongs 0.3.
Regarding ATCTCTAGGTAAAAAGTTCAGTGAAAGAGAGGAC, the PBM binding z-score was found to be 1.33.
The same measure, in the same setting: the value for CTCGAAAGGTCGGTTAAGGTGAGTATACGGATAA was 1.97; that for GCTGCTAGGTCAGGTTGGTCACCTAACGGGTACG was 1.27; that for GGAACGAGGGCAAAGTTGATAGCATCTGTCGACG was 1.56.
Still for that read-out and setting: to CCTTACGGGTGACTGACAGGTTATAGCATTTGGA belongs 0.82.
On the same count and under the same terms, the value for AATCCAGGGTCATCGTAGGCCAGAGTACGCACAG was 5.49.
ACTAGCAGGCCAAGTCTGGGTCACTCAAACAAAG yielded a PBM binding z-score of 1.59.
Same read-out and setting: the value for ATCTCTAGGTAAGACTAAGTTCAGTGAAGAACGC was 1.14.
Still for that read-out and setting: to CAAACTAGGTCAGCGGAAGGTCAAAGTCCGCATG belongs 6.59; to GATACAGGGTCAAGGCCGGAGTACGCGTATTGAT, 4.01; to GCGTACGGGTCAAAGGTTATAGCATGAATAGAAT, 8.62.
Same read-out and setting: the value for CGATCGAGGGCATGAGTTGATAGCAAATGCCGAT was 0.106; that for GTACCTAGGTGAATAGGTCGTTGATGAGTAGGCG was 1.03.
In the case of TCTATTAGTTTATTAGGGCAACCGAAACAGCGGA, the PBM binding z-score was 0.944.
Same read-out and setting: the value for GCTCGGCGGACAAGGTCAGAGCTTTGTCCGTAGA was 1.95; that for ACTAGCAGGCCAAGGGTCTCTCAAGATTAGTCCG was -0.307; that for GCTGCTAGGTCAGGTTGGTCAGATAACGGGTACG was 0.792.
Regarding GCTAGCAGGCCATTTGAGTCACTCAATGACGGGC, the PBM binding z-score is -0.381.
The same measure, in the same setting: the value for CGAACGAGGGCATGCGTTGATAGCAAATGCCGAT was 0.5.
The same measure, in the same setting: to AATAGCAGGCCAAGTTTGGGTCACTCAAACAAAG belongs 1.79; to TCTAGTTCGTCAAAGGTCACACACTCGAAATGCG, 6.52; to ACTTACGGGTCAACGAGGTTATAGTACGCGTATA, 5.61.
In the case of AGAATGAGGGCAATGAGTTGATAGCACGGGTGGC, the PBM binding z-score is 0.357.
For the sequence ACTAGCAGGCCAAGTTTGGGTCACTGAAACAAAG, the PBM binding z-score turned out to be 1.25.

The subject of a further assay is RARa homodimer (NR concentration 270 nM). The assay is described as above. An outline of the steps:
as §1
For ATCGAAATGTCGAGGTGAGTATAGAGAAAGGGAA, the PBM binding z-score was -0.696.
Still for that read-out and setting: to ACTAGCAGGCCCAGTTTGGGTCACTCAAACAAAG belongs -0.613.
On the same count and under the same terms, the value for CCTAGTTGGTCGGGAGGTCACACACCGGATATGA was 2.58; that for ATCTCTAGGTAAAGACAGTTCAGTGAATGCAAAT was 1.05; that for CCGATTGGGGCAAGGTTACCATAACGCACAGCCA was -0.365.
GCTGTTAGGTCAACTGATGGTCAGCTAAAGCTCG displayed a PBM binding z-score of 0.121.
In turn, AGAATGAGGTTATACGTAGTTCAGGGAAGAAAGT had a PBM binding z-score of 0.46.
Same read-out and setting: to CCTTGTTGGTCAAGGTCACACACGCTATAGGTAC belongs 1.4.
CGTCCAAGGTCAGAGAGGTCAGTTAATGCCGAGT came in with a PBM binding z-score of 3.51.
The sequence TCGAGTAGGTCAGGGGCATTCAGAATGGCGTCGA returned a PBM binding z-score of -0.681.
The same measure, in the same setting: the value for GCAGACAGGTGAAACGCAGGAAACTCAGGGTGGC was -0.25.
For ACTCGGAGAACAAAGGTCAGAGCTACGCCAGTGA, the PBM binding z-score turned out to be 0.493.
For ATCTCTAGGTAAAGATAGATCAGTGAATGCAAAT, the PBM binding z-score came out at 1.14.
On the same count and under the same terms, the value for CGTCCAAGGGCAAAGGTCAGTGAAGAGATGACGG was 0.911.
Still for that read-out and setting: to TCTCGGAGGACACGAACGGTCAGAGCTCGACATC belongs -0.739; to GCGACTGGGGTATCAGCAGGTTACCATAACTTAA, -0.218; to ATCTCTAGGTAAAAAGTTCAGTGAAAGAGAGGAC, 1.65.
Still for that read-out and setting: to CTCGAAAGGTCGGTTAAGGTGAGTATACGGATAA belongs 0.996; to GCTGCTAGGTCAGGTTGGTCACCTAACGGGTACG, 0.0555; to GGAACGAGGGCAAAGTTGATAGCATCTGTCGACG, -0.075.
As to CCTTACGGGTGACTGACAGGTTATAGCATTTGGA, the PBM binding z-score turned out to be 0.181.
The same measure, in the same setting: the value for AATCCAGGGTCATCGTAGGCCAGAGTACGCACAG was 1.2.
On the same count and under the same terms, the value for ACTAGCAGGCCAAGTCTGGGTCACTCAAACAAAG was -0.573; that for ATCTCTAGGTAAGACTAAGTTCAGTGAAGAACGC was 0.975; that for CAAACTAGGTCAGCGGAAGGTCAAAGTCCGCATG was 1.75.
On the same count and under the same terms, to GATACAGGGTCAAGGCCGGAGTACGCGTATTGAT belongs 0.567.
As to GCGTACGGGTCAAAGGTTATAGCATGAATAGAAT, the PBM binding z-score is 0.0431.
On the same count and under the same terms, the value for CGATCGAGGGCATGAGTTGATAGCAAATGCCGAT was -0.984; that for GTACCTAGGTGAATAGGTCGTTGATGAGTAGGCG was 0.134.
The same measure, in the same setting: the value for TCTATTAGTTTATTAGGGCAACCGAAACAGCGGA was 1.74.
Still for that read-out and setting: the value for GCTCGGCGGACAAGGTCAGAGCTTTGTCCGTAGA was -0.932.
Consider ACTAGCAGGCCAAGGGTCTCTCAAGATTAGTCCG, for which the PBM binding z-score was -1.21.
On the same count and under the same terms, to GCTGCTAGGTCAGGTTGGTCAGATAACGGGTACG belongs 0.212; to GCTAGCAGGCCATTTGAGTCACTCAATGACGGGC, -1.15; to CGAACGAGGGCATGCGTTGATAGCAAATGCCGAT, -0.165.
On the same count and under the same terms, to AATAGCAGGCCAAGTTTGGGTCACTCAAACAAAG belongs -0.848; to TCTAGTTCGTCAAAGGTCACACACTCGAAATGCG, 3.27; to ACTTACGGGTCAACGAGGTTATAGTACGCGTATA, 1.04.
Same read-out and setting: the value for AGAATGAGGGCAATGAGTTGATAGCACGGGTGGC was 0.124.
ACTAGCAGGCCAAGTTTGGGTCACTGAAACAAAG yielded a PBM binding z-score of -0.321.

These data come from the supplement of paper PMC6555819.
